From PubChem BioAssay (EPA / NIEHS)
The source made the active and inactive calls. How the source made its calls: active means hit-call score of the fitted dose curve at least 0.9, where 1 is the maximum; inactive means score below 0.9.

What follows are molecules tested on Monokine induced gamma interferon (MIG), CXCL9 (gene 4283) (assay: BSK_3C_MIG: BioMAP Diversity Plus: 3C Assay for Monokine induced gamma interferon (MIG) Biomarker Activity (AID 2283021;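 on AC50: MIG protein level measured by immunoassay in the treated endothelial cultures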)). Conditions: primary human endothelial cells (HUVEC); actives raise or lower the signal.
Description: BSK_3C is a cell-based, multiplexed-readout assay that uses umbilical vein endothelium, a human vascular primary cell, with measurements taken at 24 hours after chemical dosing in a 96-well plate.BSK_3C_MIG is an assay component measured in the BSK_3C assay. It measures MIG antibody related to regulation of gene expression using ELISA technology.Data from the assay component BSK_3C_MIG was analyzed into 1 assay endpoint. This assay endpoint, BSK_3C_MIG, was analyzed with bidirectional fitting relative to DMSO as the negative control and baseline of activity. Using a type of binding reporter, gain or loss-of-signal activity can be used to understand changes in the signaling as they relate to the gene CXCL9. Furthermore, this assay endpoint can be referred to as a primary readout, because this assay has produced multiple assay endpoints where this one serves a signaling function. To generalize the intended target to other relatable targets, this assay endpoint is annotated to the cytokine intended target family, where the subfamily is chemotactic factor.
The levels of cell surface (or secreted, indicated by the prefix "s") biomarker endpoints were measured by ELISA. Overt cytotoxicity to cells in confluent adherent cultures (all systems other than the BT system) was assessed by measuring total protein levels using sulforhodamine B (SRB) staining in parallel cultures at the time of biomarker measurements, indicated as SRB endpoints. For proliferation assays for adherent cell types, individual cell types are cultured at sub-confluence and relative cell numbers quantified by SRB staining at time points optimized for each system (48 h: 3C and CASM3C systems; 72 h: BT and HDF3CGF systems; 96 h: SAg system). SRB was performed by staining cells with 0.1% SRB after fixation with 10% TCA and reading wells at 560 nm.Viability and proliferation of PBMC (T cells) was quantified by Alamar Blue reduction for the SAg and BT systems. For PBMC viability (referred to as PBMC Cytotoxicity within the assay endpoint names), cells were plated (75,000/well in a 96-well plate) and then chemical samples added for 1 h before addition of activators, SEB and TSST-1 (20 ng/mL final concentration each). Cells were incubated for 90 h. Then, Alamar Blue (20 uL/well) (Invitrogen, Cat DAL1100) was added for 6 h, and the plates were read with a fluorescence microplate reader at 546/580 nm (excitation/emission). For PBMC proliferation, cells were plated and activated as above but incubated for only 16 h prior to addition of Alamar Blue. Plates were read after 6 h.

Structure (SMILES)	outcome	AC50
Clc1cc(Cl)c2c(c1)N=C1CCCCCN1C2	inactive	–
CCOC(=O)O[C@H](C)OC(=O)c1ccc2c(c1)cc(C(=O)NC1CCN(C(C)C)CC1)n2Cc1cc(-c2ccc(Cl)s2)on1	–	8.78 µM (active)
O=c1[nH]sc2ccccc12	–	28.9 µM (active)
O=c1c(-c2ccc(O)cc2)coc2cc(O)cc(O)c12	inactive	–
CCCCCCCCCCCCO	inactive	–
O=C(O)Cn1c(=O)n(Cc2ccc(Br)cc2F)c(=O)c2ccc(Cl)cc21	inactive	–
CCN(Cc1cccc(S(=O)(=O)O)c1)c1ccc(C(=C2C=CC(=[N+](CC)Cc3cccc(S(=O)(=O)O)c3)C=C2)c2ccccc2S(=O)(=O)[O-])cc1	inactive	–
CCCCCCCCCC(=O)O	inactive	–
CCO[Si](CCCNC(N)=O)(OCC)OCC	inactive	–
Oc1ccccc1	inactive	–
Cc1ccc2oc(CN(Cc3ccccc3)C(=O)Nc3c(F)cc(F)cc3F)c(-c3ccc(Cl)cc3)c2c1	inactive	–
CN(C[C@@H](CC[N+]12CCC(C3CCCCC3)(CC1)CC2)c1ccc(Cl)c(Cl)c1)C(=O)c1cc(C(F)(F)F)cc(C(F)(F)F)c1	–	33.6 µM (active)
O=C(O)c1ccccc1C(=O)OCc1ccccc1	inactive	–
O=C1O[C@H]([C@@H](O)CO)C(O)=C1O	inactive	–
CCCOC(=O)c1cc(O)c(O)c(O)c1	inactive	–
COc1ccc2cc(S(=O)(=O)N[C@H](CC(=O)N[C@H](Cc3ccc(CN4[C@H](C)CCC[C@@H]4C)cc3)C(=O)N(C)C(C)C)c3ccc4c(c3)OCO4)ccc2c1	inactive	–
CO[C@H]1/C=C/O[C@@]2(C)Oc3c(C)c(O)c4c(O)c(c(/C=N/N5CCN(C)CC5)c(O)c4c3C2=O)NC(=O)/C(C)=C\C=C\[C@H](C)[C@H](O)[C@@H](C)[C@@H](O)[C@@H](C)[C@H](OC(C)=O)[C@@H]1C	inactive	–
Cc1ncc(CO)c(CO)c1O	inactive	–
NCc1cccc(C2CCN(C(=O)c3ccc(C#Cc4ccccc4F)o3)CC2)c1	–	36.2 µM (active)
C[C@]12CC[C@@H]3c4ccc(O)cc4CC[C@H]3[C@@H]1CC[C@H]2O	inactive	–

Structure (SMILES)	outcome	AC50
Cc1cc2c(cc1C(F)(F)F)N(C(=O)Nc1ccc(Oc3cccnc3C)nc1)CC2	inactive	–
O=C1CCC(C2CCCCC2)CC1	inactive	–
CCCC(=O)OCCC(C)C	inactive	–
Cc1cn([C@H]2C[C@H](N=[N+]=[N-])[C@@H](CO)O2)c(=O)[nH]c1=O	inactive	–
CC(C)(C)c1cc(/C=C2\SC(N)=NC2=O)cc(C(C)(C)C)c1O	–	37.1 µM (active)
CC1(C)NC(=O)N(c2ccc([N+](=O)[O-])c(C(F)(F)F)c2)C1=O	inactive	–
c1ccc2ccccc2c1	inactive	–
CCN(CC)C(=O)c1cc(S(=O)(=O)Cc2ccccc2)c(N2CCC(c3ccccc3)CC2)cc1N(CC)CCN(C)C	–	29.9 µM (active)
CCCCCCCCN(C)CCCCCCCC	inactive	–
Cc1cc(F)ccc1-c1cc(N2CC[C@@H](O)[C@H]2CO)ncc1N(C)C(=O)C(C)(C)c1cc(C(F)(F)F)cc(C(F)(F)F)c1	–	12.9 µM (active)
CC[C@@H]1C[C@H](N(Cc2cc(C(F)(F)F)cc(C(F)(F)F)c2)C(C)=O)c2cc(C(F)(F)F)ccc2N1C(=O)OC(C)C	inactive	–
C[C@]12CC[C@@H]3c4ccc(O)cc4CC[C@H]3[C@@H]1CCC2=O	inactive	–
Cc1occc1C(=O)Nc1ccc(C(=O)N2CCC(F)(F)/C(=C\C(=O)N3CCC(N4CCCCC4)CC3)c3ccccc32)cc1	inactive	–
c1ccc2n[nH]nc2c1	inactive	–
O=C(OCCCCCCOC(=O)c1ccccc1)c1ccccc1	inactive	–
CC1=CC(=O)/C(=C(/C)O)C(=O)O1	inactive	–
COc1cccc([C@H](O)C2CCN(CCc3ccc(F)cc3)CC2)c1OC	inactive	–
CC(C)(O)c1ccc(CNC(=O)c2cccnc2Oc2ccc3nonc3c2)cc1	inactive	–
Cc1oc2c(NC(=O)c3c(Cl)cccc3Cl)cccc2c1C(C)(C)O	inactive	–
CN(C)c1ccc(C(=C2C=CC(=[N+](C)C)C=C2)c2ccc(N(C)C)cc2)cc1	–	9.93 µM (active)
